# Reference: PubChem BioAssay (NCATS)
# Results filed as inconclusive are left out. Activity calls are given as the source filed them. The call rests on the fitted dose curve; in most records, active means well fitted cell-killing curve with a large enough effect; inconclusive means small, poorly fitted or top-dose-only effect, or effect the other way, or another doubt; inactive means no such curve, though single readings can be large or run the other way.
# Assay: Identifying Small Molecule Inhibitors of Pancreatic Cancer Stem Cells (Panc1, Adherent) (AID 1259362);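 on viability, % of control: compound exposure lasted 48 h before the viability read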
# Details: Potency: viability; series mostly up to 46.1 µM; viability, % of control: at the top concentration
# Source text: Progenitor-like cancer cells, often referred to as cancer stem cells (CSC), are believed to be the drivers of therapeutic resistance and rapid recurrence. CSCs are postulated to reside in specific niches characterized by low oxygen tension, limited nutrient supply, and high redox load. Selectively targeting CSC, alone or in combination with cytotoxic agents, as a means to produce durable remissions is an appealing concept. Modeling these cells in in vitro setting is an important step in finding new therapies and/or targets. Multiple reports highlight that forcing cells in culture into 3-dimensionaly architectures (spheroids) re-establishes key progenitor-like transcriptional signatures. Pancreatic cancer is among the diseases with the most dismal outlook which is driven, largely, by recurance following front-line therapies. […] In hopes of deriving new insight into the targeting of these pancreatic CSCs we examined three established pancreatic cancer cell lines in cytotoxicity assays versus a collection of approved and investigational drugs. Importantly, we screened these lines as traditional monolayer (2D) and spheroid (3D) formats to gain an appreciation of agents with differential activity.
# Multicellular tumor spheroids from Panc1, MiaPaCa-2, and the primary low-passage tissue culture line SB.06 were seeded in stem cell media (SCM) in nonadherent 6-well plates coated with hydrogel (Corning Life Sciences, Chelmsford, Mass) and pancreatic spheres generated for 14 days before screening. Cells were seeded into 1536-well solid-bottom white tissue culture treated Greiner Bio One Plates (789173-F) using a MultiDrop Combi (Thermofisher Scientific) dispenser and a small sterile cassette. One column was media alone to be used as a :"no cells" control. The plates were then covered with sterilized stainless steel gasketed lids from Kalypsys. After allowing cells to attach for 4 hours, 23 nL of test compound or control (negative control DMSO and positive control 9.2 uM Bortezomib-final) were added from a 1536-well polypropylene compound source plate to each well using a 1536 head pin tool from Kalypsys. Cells were then incubated for 48 hours at 37C, 95% relative humidity and 5% CO2. After 48 hours, plates were removed from the incubator and 3 uL of CellTiter-Glo (Promega) was added using an Aurora Flying Reagent Dispenser Bioraptor. Plates were incubated at room temperature for 10 minutes prior to reading the luminescence on the Viewlux (PerkinElmer). The relative luciferase units are used to calculate the percent activity using the activity of DMSO in the cells and no cells columns for normalization of no inhibition and full inhibition respectively.
# Potency means the concentration at half of the fitted maximal effect.
SMILES,Potency,"viability, % of control"
COc1c(C)cnc(Cn2cnc3c(Cl)nc(N)nc32)c1C,0.0332 µM (active),–
CCOC(=O)[C@@H](N)CCC(=O)N[C@@H](CSCc1ccccc1)C(=O)N[C@@H](C(=O)OCC)c1ccccc1,–,118% (inactive)
O=C(O)c1ccc(O)c2ncc(N3CCOCC3)cc12,–,108% (inactive)
COc1ccc(CCN(C)CCCOc2ccc(S(=O)(=O)c3[nH]c4ccccc4c3C(C)C)cc2)cc1OC,26.4 µM (active),–
COc1cc2c(cc1OC)CC(=O)N(CCCN(C)C[C@H]1Cc3cc(OC)c(OC)cc31)CC2,–,83.6% (inactive)
COc1cccc(OC)c1-c1cc(C(=O)NC2(C(=O)O)C3CC4CC(C3)CC2C4)nn1-c1ccnc2cc(Cl)ccc12 (stereo not drawn),–,92.9% (inactive)
CNC(=O)c1cc(Oc2ccc(NC(=O)Nc3ccc(Cl)c(C(F)(F)F)c3)c(F)c2)ccn1,20.9 µM (active),–
Cc1cccc(Nc2nc(N[C@@H]3CCCC[C@H]3N)ncc2C(N)=O)c1,26.4 µM (active),–
COC(=O)Nc1ccc(-c2nc(N3CCOCC3)c3cnn(C4CCN(C(=O)OC)CC4)c3n2)cc1,–,86.8% (inactive)
CC(=O)NCCC(=O)N[C@@H](CCC(N)=O)C(=O)N[C@@H](CO)C(=O)N[C@@H](CCC(N)=O)C(=O)N[C@@H](CCC(N)=O)C(=O)N[C@H](C(=O)N[C@@H](Cc1ccccc1)C(=O)N[C@]1(C)CCCCCCC=CCCC[C@@](C)(C(=O)N[C@@H](CCC(N)=O)C(=O)N[C@@H](CC(N)=O)C(N)=O)NC(=O)[C@H](CC(C)C)NC(=O)[C@H](CC(C)C)NC(=O)[C@@H](CCCNC(=N)N)NC(=O)[C@H](Cc2c[nH]c3ccccc23)NC(=O)[C@H](CC(C)C)NC(=O)[C@H](CC(N)=O)NC1=O)[C@H](C)O,–,87% (inactive)
O=C(Nc1cccc(Cl)c1)Nc1ncc(CCNc2ncnc3ccsc23)s1,18.7 µM (active),–
CC(C)(C)c1[nH]cnc1C=c1[nH]c(=O)c(=Cc2ccccc2)[nH]c1=O,0.0187 µM (active),–
Cn1cc(-c2ccc3nnc(Sc4ccc5ncccc5c4)n3n2)cn1,–,86.8% (inactive)
CCCCCCCCCCCCCC(=O)N[C@H](CO)[C@H](O)c1ccc([N+](=O)[O-])cc1,–,93.3% (inactive)
CC(O)=C(C#N)C(=O)Nc1ccc(C(F)(F)F)cc1,–,75.4% (inactive)
CN(C)CCN(C)C(=O)c1ccc(NC(=O)Nc2ccc(-c3nc(N4CCOCC4)c4ccn(CC(F)(F)F)c4n3)cc2)cc1,14.8 µM (active),–
COc1nc(C)cnc1NS(=O)(=O)c1cccnc1-c1ccc(-c2nnco2)cc1,–,105% (inactive)
COc1ccc2c(c1)CC[C@H]1[C@@H]2CC[C@]2(C)[C@@H](NCCCCCCN3C(=O)C=CC3=O)CC[C@H]12,–,86.8% (inactive)
